The panel holds about 83,000 compounds, 20% with a hit somewhere; the sample as a whole holds those more often.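 Single-concentration screen, 48 h exposure, 96-well plates. Endpoint: percent growth. Below 10 = active.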 Active and inactive are the calls of the source.
Legend:
Assay in all cases: NCI-60 one-dose screen, 48 h (100 = growth as untreated, 0 = no growth, -100 = all killed)
Conditions in all cases: 10 µM unless noted
[1] = tested on: T-47D breast
[2] = tested on: BT-549 breast
[3] = tested on: MDA-MB-435 melanoma
[4] = tested on: SW-620 colon
[5] = tested on: MCF7 breast
[6] = tested on: HCT-116 colon
[7] = tested on: HCC-2998 colon
[8] = tested on: KM12 colon

Measured: growth

CCOC(=O)c1c(NC(=O)c2cccc(C(F)(F)F)c2)sc2c(CN3CCN(C)CC3)c(O)ccc12
active: [3] -81.5% | [4] -66.4% | [5] -85.4% | [6] -82.6% | [7] -36.6% | [8] -75.2%
inactive: [1] 21% | [2] 102%

C/C(=N\NC(=O)CSc1nc2sc3c(c2c(=O)n1-c1ccccc1)CCC(C)C3)c1ccc(Cl)cc1 (stereo not drawn)
inactive: [1] 46.4% | [2] 36.8% | [3] 30.1% | [4] 31.6% | [5] 14% | [6] 26.6% | [7] 45.4% | [8] 25.1%

O=C1c2c(c3c4cccnc4[nH]c3c3ccc4ccccc4c23)C(=O)N1CCN1CCNCC1
inactive: [1] 99.2% | [2] 102% | [3] 89.9% | [4] 55.9% | [5] 27.8% | [6] 36.6% | [7] 81.8% | [8] 73.6%

COc1cc(/C=C/C(=O)c2ccc(NC(=O)CSc3nnc(-c4ccc5nc(-c6ccccc6)[nH]c5c4)o3)cc2)cc(OC)c1OC
inactive: [1] 89% | [2] 81.6% | [3] 94.1% | [4] 98.8% | [5] 43.9% | [6] 40.8% | [7] 111% | [8] 90%

CN(c1ccc(Br)cc1)S(=O)(=O)c1ccc(-c2cnc(C3CC3)o2)cc1
inactive: [1] 55.1% | [2] 19.3% | [4] 27.9% | [5] 21.1% | [6] 14.5% | [7] 16.4% | [8] 23.2%
active: [3] -12.1%

COc1cc2c3c(n(CCCNC4CCCC4)c(=O)c2cc1OC)-c1cc2c(cc1C3=O)OCO2
inactive: [1] 86% | [2] 74.8% | [7] 23.2% | [8] 65.6%
active: [3] -49.6% | [4] -83.6% | [5] -74.8% | [6] -90.9%

Nc1cc(F)ccc1NC(=O)c1ccc(NC(=O)C/C=C/c2cccnc2)cn1
inactive: [2] 25.3% | [3] 13.7% | [4] 10.6% | [7] 15.5% | [8] 24.5%
active: [1] 5.13% | [5] 5.2% | [6] -13.2%

Nc1nc(-c2cccc([N+](=O)[O-])c2)c(N=Nc2ccccc2[N+](=O)[O-])s1
inactive: [1] 42.3% | [2] 34.4% | [3] 67.7% | [5] 82.2% | [7] 84.9% | [8] 54.2%
active: [4] 6.99% | [6] -13.8%

IP(CCCCCCCCCCSc1n(Cc2ccc3ccccc3c2)c(-c2ccccc2)c(-c2ccccc2)[n+]1Cc1ccc2ccccc2c1)(c1ccccc1)(c1ccccc1)c1ccccc1
active: [1] -57.4% | [2] -71.4% | [3] -81.7% | [4] -77.8% | [5] -54.2% | [6] -60.9% | [7] -86.8% | [8] -83.3%

CC(C)c1nn(-c2ccccc2)c(N2CCCCC2)c1/C=N/NC(N)=S
inactive: [1] 66.8% | [2] 85.2% | [3] 97.5% | [4] 101% | [5] 75.7% | [6] 79.1% | [7] 105% | [8] 103%

O=C(Nc1ccc(Cl)cc1)Nc1nc2ccc([N+](=O)[O-])cc2s1
active: [1] -25.9% | [2] -38% | [3] -27.7% | [4] 0.202% | [5] -15.4% | [6] -35.1% | [7] -27.6% | [8] -13.2%

CS(=O)(=O)c1nccc(-c2c(-c3ccc(F)c(OCc4ccccc4)c3)nc3sccn23)n1
inactive: [1] 18.5% | [3] 101% | [4] 100% | [5] 16.5% | [6] 38% | [7] 32.2% | [8] 96.5%
active: [2] -0.34%

CCNC(=O)Oc1ccc(/C(=C(/C)c2ccc(Cl)cc2)c2ccc(OCCN3CCCC3)cc2)cc1
inactive: [1] 56.8% | [2] 90.4% | [3] 89.8% | [4] 83.1% | [5] 25.3% | [6] 53.1% | [7] 77.4% | [8] 95.5%

COc1c([C@@H](CC(C)C)OC(C)=O)ccc2c1C(=O)OCc1cc(C)cc(O)c1O2
inactive: [1] 17.4% | [2] 31.3% | [3] 30% | [4] 20% | [5] 18.4% | [6] 12.3% | [7] 35% | [8] 30.7%

COc1ccc(C(=O)n2cc(C=O)c3ccccc32)cc1
inactive: [1] 106% | [2] 100% | [3] 88.8% | [4] 90% | [5] 82.1% | [6] 91.3% | [7] 104% | [8] 102%

NS(=O)(=O)c1ccc(-n2cc(CC=O)nn2)cc1
inactive: [1] 102% | [2] 111% | [3] 102% | [4] 109% | [5] 93.6% | [6] 108% | [7] 97.9% | [8] 112%

COc1ccc(/C(C)=C(\c2ccc(Cl)cc2)c2ccc(OCCN)cc2)cc1
inactive: [1] 95.2% | [2] 91.7% | [3] 76.9% | [4] 36.4% | [5] 72.4% | [6] 42.3% | [7] 30.2% | [8] 78.2%

CC(=O)Nc1cccc(-n2cnc3cc(-c4ccc(O)cc4)ccc32)c1
active: [3] -17.7%
inactive: [1] 27.7% | [2] 49.2% | [4] 19.4% | [5] 31.4% | [6] 20.8% | [7] 79.6% | [8] 20.6%

CCOC(=O)c1c(Nc2ccccc2)nn2c(-c3ccc(OC)c(OC)c3)ccnc12
inactive: [1] 41.3% | [2] 112% | [3] 69.6% | [4] 40.9% | [5] 55% | [6] 42.7% | [7] 52.2% | [8] 44.9%

COc1ccc(-c2oc3cc(O)cc(O)c3c(=O)c2OC)cc1O
inactive: [1] 22.6% | [2] 40.3% | [4] 29.6% | [5] 25.8% | [6] 12.4% | [8] 26.2%
active: [3] -34.3%

COc1ccc([C@@H]2[C@@H](O)C(=O)N2c2cc(OC)c(OC)c(OC)c2)cc1Cl
active: [2] -9.18% | [3] -8.49% | [6] 2.44% | [7] 8.34%
inactive: [1] 103% | [4] 17.9% | [5] 11.5% | [8] 13.2%

O=C(NCCCNc1cc(-c2cn(-c3ccccc3)nc2-c2cccc(O)c2)ccn1)Nc1cc(C(F)(F)F)cc(C(F)(F)F)c1
inactive: [1] 77.5% | [2] 84.9% | [3] 75.3% | [4] 94.2% | [5] 59.1% | [6] 51.2% | [7] 66.8% | [8] 58.1%

COc1cc2cc(Oc3ccc(NC(=O)c4cccc(C(F)(F)F)c4)cc3)c(C)nc2cc1OCCN(C)C
inactive: [1] 91.2% | [2] 101% | [4] 79.5% | [5] 22.7% | [6] 61.2% | [7] 80.3% | [8] 76.9%
active: [3] 6.7%

CS(=O)(=O)c1ccc2c(c1)c1c(n2Cc2ccc(Cl)cc2)CCCC1
inactive: [1] 51.9% | [2] 89% | [3] 31.1% | [5] 72.6% | [6] 61.9% | [7] 85.5% | [8] 66.6%

C=CCn1c(SCC(=O)Nc2cccc(C(=O)/C=C/c3cccc([N+](=O)[O-])c3)c2)nc2ccccc2c1=O
active: [6] 8.94%
inactive: [1] 79.1% | [2] 111% | [3] 98.4% | [5] 33.2% | [7] 101% | [8] 104%

C/C(=N\NC(=S)Nc1ccc(Br)cc1)c1cc2ccccc2oc1=O
inactive: [1] 43.1% | [3] 11.4% | [6] 16.3% | [7] 29.8%
active: [2] 8.5% | [5] 6.49% | [8] 0.612%

CC1OC(O[C@@H]2C(O)C(CO)OC(O[C@H]3COC(O[C@H]4CC[C@]5(C)[C@H]6CC[C@]78OC[C@@]9(CC[C@](C)(C=O)C[C@H]97)[C@H](O)C[C@@]8(C)[C@]6(C)CC[C@H]5C4(C)C)[C@@H](OC4OC(CO)[C@@H](O)[C@@H](O)[C@@H]4O)[C@@H]3O)[C@H]2OC2OC[C@@H](O)[C@@H](O)[C@@H]2O)[C@@H](O)[C@@H](O)[C@H]1O (stereo partly drawn)
active: [2] -56.9% | [3] -55.1% | [6] -65.9%
inactive: [1] 53.1% | [4] 10% | [5] 11% | [8] 23.7%

Cc1ccc(-c2cc(-c3ccc(N(C)C)cc3)n3c(n2)nc2ccccc23)cc1
active: [1] 6.32%
inactive: [2] 82.2% | [3] 65.3% | [5] 59.2% | [6] 39.4% | [7] 80.3% | [8] 78.4%
